Laboratory results published in PubChem BioAssay.
Activity calls are given as the source filed them. Unless noted, the rule behind the calls is not given here.

Key:
[1] = A549 cell viability effects, profiling panel, calcein-AM fluorescence, 48 h, basal (AID 1162); settings: higher = more signal; note: test concentration not given here
[2] = adipocyte viability effects, profiling panel, cell-based, 3T3-L1 adipocytes, calcein-AM fluorescence, 48 h, basal (AID 1163); settings: 3T3-L1 adipocytes viability, higher = more signal; note: test concentration not given here
[3] = HepG2 cell viability effects, profiling panel, calcein-AM fluorescence, 48 h, basal (AID 1164); settings: higher = more signal; note: test concentration not given here
[4] = MM1S cell viability effects, profiling panel, calcein-AM fluorescence, 48 h, basal (AID 1165); settings: higher = more signal;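 note: viability of MM1S multiple myeloma cells under basal unstimulated conditions; test concentration not given here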
[5] = basal RPMI8226 viability, no added stimulus, profiling panel, cell-based, calcein-AM fluorescence, 48 h, PK04 Diversity Set (AID 1166); settings: RPMI8226 myeloma viability, higher = more signal;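 note: cells grown under basal conditions without added stimulus; test concentration not given here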
[6] = basal HepG2 mitochondrial membrane potential changes, profiling panel, cell-based, JC-1 fluorescence, 24 h, 100 nL compound (AID 1167); settings: higher = more signal; note: test concentration not given here
[7] = basal 3T3-L1 adipocyte mitochondrial potential changes, profiling panel, cell-based, JC-1 fluorescence, 3T3-L1 adipocytes, 24 h, 100 nL compound (AID 1168); settings: JC-1 mitochondrial fluorescence, higher = more signal, called active from +8 up or from −8 down; note: test concentration not given here
[8] = basal RPMI8226 mitochondrial membrane potential changes, profiling panel, cell-based, JC-1 fluorescence, 24 h, 100 nL compound (AID 1169); settings: RPMI8226 myeloma, JC-1 mitochondrial potential fluorescence, higher = more signal; note: test concentration not given here
[9] = basal MM1S mitochondrial membrane potential changes, profiling panel, cell-based, JC-1 fluorescence, 24 h, 100 nL compound (AID 1170); settings: higher = more signal; note: test concentration not given here
[10] = A549 lung cancer cell viability effects, profiling panel, resazurin fluorescence, 24 h, PK04 Diversity Set (AID 1171); settings: higher = more signal, called active from +8 up or from −8 down; note: test concentration not given here
[11] = HepG2 liver cancer cell viability effects, profiling panel, resazurin fluorescence, 24 h, PK04 Diversity Set (AID 1172); settings: higher = more signal; note: test concentration not given here
[12] = basal S. cerevisiae growth modulation, no modifier, primary screen, OD600, strain BY4716, 24 h, basal condition (AID 1173); settings: OD600, 24 h, higher = more signal, called active from +8 up or from −8 down
[13] = MM1S myeloma cell viability, profiling panel, resazurin fluorescence, basal, 24 h, PK04 Diversity Set (AID 1174); settings: higher = more signal, called active from +8 up or from −8 down;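 note: MM1S multiple myeloma cell line; test concentration not given here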
[14] = target: Dihydroorotate dehydrogenase (quinone), mitochondrial (Plasmodium falciparum (isolate 3D7)) (UniProt Q08210); assay: PfDHODH enzyme inhibitors, primary screen, biochemical, C-terminal His tag, absorbance 600 nm (AID 1175); settings: DCIP absorbance 600 nm, higher = more signal, called active from +8 up or from −8 down;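 note: recombinant parasite enzyme with a five histidine tag at its C terminus; test concentration not given here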
[15] = P. aeruginosa biofilm formation inhibitors, primary screen, strain PAO1, LB-PBS medium, absorbance 600 nm (AID 1176); note: test concentration not given here; settings: P. aeruginosa PAO1 growth/biofilm, A600, 12 h; higher = more signal
[16] = S. cerevisiae RM11-1a growth modifiers, primary screen, strain RM11-1a, OD600, basal, 24 h (AID 1177); settings: OD600, 24 h, higher = more signal, called active from +8 up or from −8 down;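 note: cultures grown under basal conditions with no added stressor; test concentration not given here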
[17] = E. coli acrAB mutant growth effects, primary screen, E. coli filamentation inducers, strain DRC39, OD650, 24 h (AID 1178); settings: higher = more signal, called active from +8 up or from −8 down;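 note: growth measured as culture turbidity by optical density at 650 nm; test concentration not given here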
[18] = E. coli acrAB mutant growth effects, primary screen, E. coli filamentation inducers, strain DRC39, OD650, 48 h (AID 1179);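 note: screen aims at cell division blockers that make cells filament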; settings: E. coli DRC39 delta-acrAB growth, higher = more signal, called active from +8 up or from −8 down
[19] = RPMI8226 myeloma cell viability, profiling panel, resazurin fluorescence, basal, 24 h, PK04 Diversity Set (AID 1180); settings: higher = more signal;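 note: RPMI8826 multiple myeloma cell line at 5000 cells per well; test concentration not given here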
[20] = target: E3 ubiquitin-protein ligase XIAP (Homo sapiens) (UniProt P98170); assay: XIAP binders, primary screen, biophysical, small-molecule microarray, fluorescence 635 nm (AID 1181); settings: small-molecule microarray binding, higher = more signal;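 note: score merges 667 nm emission and signal to noise over triplicate slides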
Sequence of E3 ubiquitin-protein ligase XIAP (Homo sapiens) (P98170 whole entry, looked up): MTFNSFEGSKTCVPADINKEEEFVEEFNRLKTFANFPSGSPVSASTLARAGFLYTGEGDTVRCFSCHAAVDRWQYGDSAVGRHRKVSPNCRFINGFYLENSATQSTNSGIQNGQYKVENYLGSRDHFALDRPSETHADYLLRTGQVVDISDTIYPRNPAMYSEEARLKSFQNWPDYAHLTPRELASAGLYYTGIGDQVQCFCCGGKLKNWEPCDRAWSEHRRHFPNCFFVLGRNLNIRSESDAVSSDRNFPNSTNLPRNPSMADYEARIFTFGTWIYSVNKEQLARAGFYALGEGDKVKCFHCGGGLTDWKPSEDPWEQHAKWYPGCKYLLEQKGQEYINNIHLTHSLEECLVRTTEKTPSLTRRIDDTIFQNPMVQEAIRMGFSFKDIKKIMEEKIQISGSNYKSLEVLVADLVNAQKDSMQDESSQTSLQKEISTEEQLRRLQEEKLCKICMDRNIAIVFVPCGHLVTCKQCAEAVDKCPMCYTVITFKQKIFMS

Sequence of Dihydroorotate dehydrogenase (quinone), mitochondrial (Plasmodium falciparum (isolate 3D7)) (Q08210 whole entry, looked up): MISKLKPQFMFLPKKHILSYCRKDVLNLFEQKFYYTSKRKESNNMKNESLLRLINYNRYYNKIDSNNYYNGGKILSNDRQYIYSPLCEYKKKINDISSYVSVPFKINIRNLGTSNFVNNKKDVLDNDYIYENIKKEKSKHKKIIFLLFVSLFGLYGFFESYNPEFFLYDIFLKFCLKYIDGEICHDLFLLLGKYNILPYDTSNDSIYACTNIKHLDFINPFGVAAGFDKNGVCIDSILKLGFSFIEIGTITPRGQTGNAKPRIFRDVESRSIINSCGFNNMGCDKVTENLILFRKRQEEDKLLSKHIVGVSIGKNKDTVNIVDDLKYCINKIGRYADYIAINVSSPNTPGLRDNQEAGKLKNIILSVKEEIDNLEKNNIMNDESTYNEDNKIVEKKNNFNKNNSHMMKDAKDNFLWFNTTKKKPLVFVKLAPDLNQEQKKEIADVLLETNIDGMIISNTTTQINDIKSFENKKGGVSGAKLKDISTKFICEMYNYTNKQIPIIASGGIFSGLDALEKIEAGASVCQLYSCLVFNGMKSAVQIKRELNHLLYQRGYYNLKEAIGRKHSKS

| Structure (SMILES) | z-score [1] | z-score [2] | z-score [3] | z-score [4] | z-score [5] | z-score [6] | z-score [7] | z-score [8] | z-score [9] | z-score [10] | z-score [11] | z-score [12] | z-score [13] | composite z-score [14] | z-score [15] | z-score [16] | z-score [17] | z-score [18] | z-score [19] | composite z-score [20] |
| --- | --- | --- | --- | --- | --- | --- | --- | --- | --- | --- | --- | --- | --- | --- | --- | --- | --- | --- | --- | --- |
| O=C(N1CCCCC1)[C@]1(CCS(=O)(=O)c2ccccc2)N=C(c2ccc(OCCCO)cc2)O[C@@H]1c1ccccc1 | -1.64 | 1.68 | -0.663 | -1.5 | -3.65 | -0.0371 | -0.136 (inactive) | -1.1 | -0.751 | -1.32 (inactive) | 0.0192 | -0.678 (inactive) | -2.49 (inactive) | 0.813 (inactive) | -0.345 (inactive) | 0.525 (inactive) | 0.779 (inactive) | -0.385 (inactive) | -1.61 | 0.0257 |
| C=CCOC(=O)[C@@H]1[C@H]2C(=O)O[C@H](c3ccccc3)[C@H](c3ccccc3)N2[C@H](c2ccc(OCCOC(=O)[C@H]3C[C@H]4C(=O)N[C@@H](CCCC[N+](C)(C)C)C(=O)N4[C@H]3c3cccc(OCCO)c3)cc2)[C@@]12C(=O)Nc1ccc(I)cc12 | -0.299 | 0.194 | -0.872 | -0.135 | 0.437 | -0.984 | 1.07 (inactive) | -0.742 | -1.24 | -0.166 (inactive) | -0.0059 | 1.68 (inactive) | -1.05 (inactive) | -0.483 (inactive) | 3.37 (inactive) | 1.12 (inactive) | -0.708 (inactive) | -1.23 (inactive) | -0.521 | 0.104 |
| O=C1C2C=CC(C(O)CCc3ccccc3)N(Nc3ccccc3)C2C(=O)N1c1ccccc1 (stereo not given) | -1.22 | -1.12 | 0.203 | -0.46 | 0.198 | -2.35 | -0.727 (inactive) | -0.278 | -0.174 | -0.424 (inactive) | -0.999 | -0.287 (inactive) | -1.81 (inactive) | 0.228 (inactive) | 1.12 (inactive) | 0.361 (inactive) | -0.97 (inactive) | -1.18 (inactive) | -1.67 | -0.16 |
| O=C1C2C=CC(C(O)c3ccccn3)N(Nc3ccccc3F)C2C(=O)N1c1ccccc1 (stereo not given) | -0.922 | -1.12 | 1.04 | -0.211 | -0.217 | -0.793 | 0.608 (inactive) | -0.196 | -0.541 | -0.52 (inactive) | 0.248 | -0.166 (inactive) | -0.497 (inactive) | 0.761 (inactive) | 0.378 (inactive) | -0.0396 (inactive) | -0.628 (inactive) | 0.292 (inactive) | -0.0768 | 0.0521 |
| C[n+]1ccc2ccc(O)cc2c1 | -0.274 | 0.509 | -1.33 | 0.653 | -1.91 | -0.774 | -0.917 (inactive) | 1.03 | -0.723 | -0.733 (inactive) | 0.0027 | -1.06 (inactive) | 0.242 (inactive) | -0.843 (inactive) | -0.131 (inactive) | 0.582 (inactive) | 0.0452 (inactive) | -0.0896 (inactive) | -0.654 | 0.473 |
| O=C1O[C@@H](c2ccccc2)[C@@H](c2ccccc2)N2[C@@H](c3ccc(O)cc3)[C@]3(C(=O)Nc4ccc(C#CCCO)cc43)[C@@H](C(=O)O)[C@H]12 | 1.18 | 0.352 | 1.41 | -1.34 | -0.16 | 0.767 | -1.02 (inactive) | -0.342 | -0.29 | 0.492 (inactive) | 0.259 | -1.01 (inactive) | 0.519 (inactive) | -2.07 (inactive) | 0.201 (inactive) | -0.261 (inactive) | 0.151 (inactive) | 0.67 (inactive) | 0.545 | 0.511 |
| Cc1ccc(S[C@]2(C(=O)NCc3ccccc3)CC(=O)N(Cc3cc(C(F)(F)F)cc(C(F)(F)F)c3)[C@@H]2c2ccc(CO)cc2)cc1 | -0.549 | 0.774 | 0.224 | -0.125 | -1.17 | -0.271 | -0.525 (inactive) | 1.13 | -0.476 | 0.7 (inactive) | -0.417 | -0.248 (inactive) | 0.133 (inactive) | 1.01 (inactive) | 0.711 (inactive) | 1.43 (inactive) | -0.244 (inactive) | -0.532 (inactive) | 0.14 | -0.228 |
| COC(=O)c1nc2oc1CC[C@@H](CO)NC(=O)N(C)Cc1cn(nn1)C[C@H](Cc1ccccc1)NC2=O | -0.0651 | -0.734 | 0.786 | 0.648 | 0.854 | 0.136 | 0.694 (inactive) | 0.263 | -1.48 | -0.0624 (inactive) | 0.395 | -7.59 (inactive) | 0.456 (inactive) | -0.773 (inactive) | 0.113 (inactive) | 0.219 (inactive) | 0.0613 (inactive) | 0.72 (inactive) | 0.407 | -0.117 |
| O=C1C2C=CC(C(O)c3ccc(-c4ccccc4)s3)N(Nc3ccccc3F)C2C(=O)N1c1ccccc1 (stereo not given) | -1.07 | -0.0797 | -0.297 | -0.0003 | -1.3 | -2.29 | -1.57 (inactive) | -0.35 | -0.0666 | -1.7 (inactive) | -1.5 | 0.025 (inactive) | -1.38 (inactive) | 0.853 (inactive) | 0.366 (inactive) | 1.19 (inactive) | -0.516 (inactive) | -0.795 (inactive) | -1.6 | 0.0101 |
